Source: PubChem BioAssay
The list is not random: actives were taken first. Their share in the collection is about 1.1%.
PTHR1 ag: activates the human parathyroid hormone receptor PTHR1. Q03431. HEK293 GP2 PTHR1 cells, GloSensor cAMP luminescence, 1 h. Potency, µM (top dose mostly 115 µM), actives largely listed as activators. 410,000 compounds, 0.075% hits. AID 743266; note: nearly all actives have a fitted effect of over 55% in size
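HEK-293-derived GP2 cells expressing PTHR1 and a GloSensor cAMP reporter, 3,000/well, plated overnight, given luciferin plus IBMX (each 0.5 mM as added) for 1 h at 37 °C, then compound for 1 h at 37 °C. Luminescence was read after 15 min at room temperature.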
BRCA1 expr act: increases BRCA1 expression; AID 624202; 380,000 compounds, 1.1% hits; Potency, µM (series often up to 46.1 µM), usual class: activators; MCF7-BRCA1-FFLuc reporter, luminescence, 48 h; response scale: scaled: vehicle 0%, 10 µM genistein 100%; note: nearly all actives have a fitted effect of over 80% in size
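Luminescence from a BRCA1-driven firefly luciferase in MCF7 cells was read after 48 h compound exposure at 37 C. Data normalized against DMSO and a 10microM genistein activation control, then curve-fitted across the titration.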
p53 reactivator: restores transcriptional activity of mutant p53; H1299 p53-A138V BP100-luciferase reporter, luminescence, 24 h; Potency, µM (highest dose often 92.2 µM), usual class: activators; 320,000 compounds, 0.063% hits; note: nearly all actives have a fitted effect of over 45% in size
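p53-null H1299 cells stably carrying temperature-sensitive p53-A138V and a BP100-luciferase reporter were pinned with compounds (4-point, 1:5 series) and held 24 hrs at 37 deg C. Luminescence was read 10 min after detection reagent.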
RGS4 inh: human RGS4 inhibition | Transcreener GDP fluorescence polarization, RGS4-accelerated GTP hydrolysis | Potency, µM (highest dose often 114 µM), usual class: inhibitors | 390,000 compounds, 0.039% hits | AID 504845; note: nearly all actives have a fitted effect of over 75% in size
Target sequence (P49798 whole entry, looked up): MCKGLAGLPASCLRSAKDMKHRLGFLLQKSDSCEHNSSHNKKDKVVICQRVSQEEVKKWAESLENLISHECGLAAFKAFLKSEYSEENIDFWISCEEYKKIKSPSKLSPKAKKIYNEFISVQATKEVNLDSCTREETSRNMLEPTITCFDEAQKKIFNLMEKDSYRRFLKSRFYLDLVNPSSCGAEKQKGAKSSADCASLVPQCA
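MLSMR compounds (23 nl, pin-transferred) preincubated 10 min at room temperature with a 500nM (2x) first reagent, then RGS4 at 900nM (2x) plus Transcreener GDP mix added; fluorescence polarization (620/688 nm) read before and after 90 min at 30 °C.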
LDHA block: inhibitors of human lactate dehydrogenase A; P00338; purified LDHA, NADH/diaphorase-resazurin fluorescence; hits give low values; activity change, % (values are at about 110 or 230 µM); 480,000 compounds, 0.15% hits; AID 1347041; in the data active = activity change below about -30%; inconclusive = mostly about -25% to -30%
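Human LDH5 at 2 nM final in Tris HCl pH 7.4 with 0.06 mM NADH and 0.2 mM pyruvate, reacted 5 minutes at room temperature. Remaining NADH coupled via diaphorase/resazurin; resorufin fluorescence read at 0 and 20 minutes, normalized to enzyme-free and DMSO wells.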
Of the large screens only hits and unclear results are named; the others gave an inactive call. Unless noted, calls come from the whole dose curve; as a rule, active = well fitted curve in the direction sought with a large enough effect; inconclusive = small, poorly fitted or top-dose-only effect, or another doubt; inactive = no such curve, though single readings can be large; an effect the other way counts as inactive or inconclusive.

CCOC(=O)c1ccc2nc(C)cc(Nc3ccc(OC)cc3)c2c1	none (no result: PTHR1 ag, BRCA1 expr act, p53 reactivator, RGS4 inh)
Nc1ccc2nc(-c3ccc(-c4nc5ccc(N)cc5[nH]4)cc3)[nH]c2c1	RGS4 inh inconclusive
Brc1cccc(OCCN2CCOCC2)c1	none
O=C(O)c1cnc(-c2ccccc2)nc1Sc1ccccc1Cl	LDHA block -30.9
Cc1cccnc1NC(=O)c1ccc([N+](=O)[O-])o1	p53 reactivator 11µM
COc1ccc2nc(NC(=O)c3cc(=O)c4ccc(C)cc4o3)sc2c1	none (no result: PTHR1 ag, BRCA1 expr act, p53 reactivator, RGS4 inh)
O=C(O)c1ccc(N=Nc2c(O)[nH]c3ccc(Br)cc23)cc1	BRCA1 expr act 5.6µM, p53 reactivator inconclusive
CCc1ccc(NC(=O)N2CCC(c3ccccc3)C2)cc1 (configuration not stated)	BRCA1 expr act inconclusive
Cc1ccc(N/N=C/c2ccc3c(c2)OCCO3)cc1Cl	BRCA1 expr act 3.2µM, p53 reactivator inconclusive
O=C(NC1CCCc2ccccc21)C(c1ccccc1)c1ccccc1 (configuration not stated)	none (no result: PTHR1 ag, BRCA1 expr act, p53 reactivator, RGS4 inh)
Nc1c(-c2ccccc2)cnn1-c1cccc(C(F)(F)F)c1	BRCA1 expr act 5.01µM
O=C(Nc1ccc([N+](=O)[O-])cc1Cl)c1cc(Cl)cc(Cl)c1O	RGS4 inh inconclusive (no result: PTHR1 ag, p53 reactivator)
CCOc1ccc(NC(=O)CSc2nccn2C)cc1	BRCA1 expr act inconclusive, p53 reactivator 44.7µM
Cc1ccc(NC(=O)Cc2nc(CSc3nncn3-c3ccccc3)cs2)cc1	none (no result: PTHR1 ag, BRCA1 expr act, p53 reactivator, RGS4 inh)
Cc1nc2cc(F)ccc2cc1C(=O)NCC1CCCCC1	none (no result: PTHR1 ag, BRCA1 expr act, p53 reactivator, RGS4 inh)
CC(NCC(=O)Nc1ccccc1C(=O)NC1CC1)c1ccc(S(N)(=O)=O)cc1 (configuration not stated)	LDHA block -32.7
Cc1ccc(C)c(-c2cc(C)ncc2C)c1	LDHA block -31 (no result: PTHR1 ag, BRCA1 expr act, p53 reactivator, RGS4 inh)
COc1ccc2c(c1)CC/C(=C\C=C\c1ccccc1OC)C2=O	BRCA1 expr act 11µM, p53 reactivator inconclusive
O=C(Nc1ccccc1)c1ccc(-c2ccccc2C(F)(F)F)o1	p53 reactivator inconclusive
N/C(CS(=O)(=O)c1ccccn1)=N\OC(=O)c1ccccc1Cl	BRCA1 expr act 2.5µM, p53 reactivator inconclusive
COC(=O)C1=C(CN2CCCCC2)NC(=O)NC1c1ccc(C)cc1 (configuration not stated)	none (no result: PTHR1 ag, BRCA1 expr act, p53 reactivator, RGS4 inh)
O=C(Nc1cccc2ncccc12)c1ccc(Oc2ccccc2)cc1	none (no result: PTHR1 ag, BRCA1 expr act, p53 reactivator, RGS4 inh)
Cn1ccnc1SCC(=O)c1ccc(OC(F)F)cc1	BRCA1 expr act inconclusive
O=C(N/N=C\c1ccc(Oc2ccccc2)cc1)c1csnn1	BRCA1 expr act 13µM, p53 reactivator inconclusive
COc1ccc2nc(N3CCC(O)CC3)c(C#N)cc2c1	p53 reactivator inconclusive
CNc1ncc(C(=O)c2ccc(-c3ccccc3)cc2)s1	BRCA1 expr act 2.8µM, p53 reactivator inconclusive
COC(c1ccccc1)c1nnc(CCC(=O)N(C)Cc2cccc(-n3cccn3)c2)o1 (configuration not stated)	BRCA1 expr act 12.6µM
CC1CCc2c(sc3nnn(CC(=O)OC4CCCC4)c(=O)c23)C1 (configuration not stated)	none (no result: PTHR1 ag, BRCA1 expr act, p53 reactivator, RGS4 inh)
O=C(c1cccs1)N1CCC(C(=O)N2CCN(Cc3ccc4c(c3)OCO4)CC2)CC1	none
Oc1ccc(/C=N/Nc2ccccc2)cc1	RGS4 inh inconclusive
COc1ccccc1N1CCN(CC(=O)NCC2CCCO2)CC1 (configuration not stated)	LDHA block -43.3
C/C(CCC(C)C)=N\Nc1nc2ccccc2[nH]1	none (no result: PTHR1 ag, BRCA1 expr act, p53 reactivator, RGS4 inh)
CN(C)c1ccc(C=NNC(=S)Nc2ccc(F)cc2)cc1	BRCA1 expr act 4µM (no result: p53 reactivator)
CCCCc1nc2ccccc2c(NC(=O)CN2CCCC2)c1CCC	LDHA block -35
Brc1cccc(OCCN2CCCCC2)c1	LDHA block -33.5
CC(=O)Nc1cccc(Oc2ccc3nnc(-c4ccc(Br)cc4)n3n2)c1	none (no result: PTHR1 ag, BRCA1 expr act, p53 reactivator, RGS4 inh)
CCn1c(=O)c(-c2noc(C(=O)N3CCCCC3)n2)nn(-c2ccc(C)cc2)c1=O	none (no result: PTHR1 ag, BRCA1 expr act, p53 reactivator, RGS4 inh)
O=[N+]([O-])c1ccc(NC(=S)Nc2ccc3c(c2)CCC3)cc1	none (no result: PTHR1 ag, BRCA1 expr act, p53 reactivator, RGS4 inh)
O=C(Nc1ccc(Br)cc1)c1cnc[nH]1	BRCA1 expr act 13µM
C=CCn1c(N2CCN(Cc3cccc4ccccc34)CC2)nc2c1c(=O)[nH]c(=O)n2C	none (no result: PTHR1 ag, BRCA1 expr act, p53 reactivator, RGS4 inh)
N#Cc1c(N2C(=O)Nc3ccccc3N2O)sc2c1CCCCCC2	none
N#Cc1c(N2C(=O)Nc3ccccc3N2O)sc2c1CCCC2	BRCA1 expr act 11µM
CSC(=S)N/N=C/c1ccc(N(C)C)cc1	none
CCOc1ccc(C(=O)Nc2ccc(N3CCN(C)CC3)cc2)cc1	none
CC(C)(CNC(=S)NCc1ccccc1)CNC(=S)NCc1ccccc1	none (no result: PTHR1 ag, BRCA1 expr act, p53 reactivator, RGS4 inh)
CC/C=C\C/C=C\C/C=C\C/C=C\C/C=C\CCCCCC(=O)O	RGS4 inh 21µM (no result: PTHR1 ag, BRCA1 expr act, p53 reactivator, LDHA block)
O=C1c2ccccc2CC[C@H]1CNCCc1ccc(O)cc1	RGS4 inh 4.2µM (no result: PTHR1 ag, BRCA1 expr act, p53 reactivator, LDHA block)
COc1ccc(C(=O)Nc2ccc(N3CCN(C)CC3)cc2)cc1	BRCA1 expr act 2.2µM (no result: p53 reactivator)
COc1ccc(S(=O)(=O)NC2CCN(C(=O)Nc3cc(Cl)ccc3OC)CC2)cc1	none (no result: PTHR1 ag, BRCA1 expr act, p53 reactivator, RGS4 inh)
CCN(CC)CCCC(C)NCC1CC2C=CC1C2 (configuration not stated)	none (no result: PTHR1 ag, BRCA1 expr act, p53 reactivator, RGS4 inh)
CN1CCSc2ccc(C(=O)Nc3cccc(F)c3)cc21	p53 reactivator inconclusive
Brc1ccccc1OCCCn1cnc2ccccc21	BRCA1 expr act 11µM, p53 reactivator inconclusive
CC(=O)Nc1ccc(NC(=O)c2ccc(-n3c(C)ccc3C)cc2)cc1	p53 reactivator 25µM
COc1ccc(C(=O)CSc2nccn2C)cc1	BRCA1 expr act 8.91µM, p53 reactivator inconclusive
COC(=O)/C=C/C(=O)Nc1cc(Cl)ccc1O	none (no result: PTHR1 ag, BRCA1 expr act, p53 reactivator, RGS4 inh)
COc1ccc(C(=O)Nc2ccc(N3CCN(C)CC3)cc2)cc1OC	BRCA1 expr act 2µM, p53 reactivator inconclusive
